# Reference: PubChem BioAssay (NCI)
# This is part of a sample that, as a whole, favours compounds with a hit. Of some 83,000 tested, about 20% had one in any assay.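 Activity criterion: percent growth below 10, measured after cells in 96-well plates were exposed to a single compound concentration for 48 hours.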 A number with no mark means an inactive call. Activity calls are given as the source filed them.
# Tested on: COLO 205 colon
# Assay: NCI-60 one-dose screen, 48 h (100 = growth as untreated, 0 = no growth, -100 = all killed)
# Details: 10 µM
row,SMILES,growth
1,COc1cc(-c2nc3cc(Cl)c(Cl)cc3[nH]2)ccc1OCc1nnc(-c2ccc(Br)cc2)o1,51.4%
2,Cc1ccc(NC(=O)c2ccc(-n3c(=O)[nH]c4ccccc4c3=O)cc2)cc1,109%
3,CC(=C(c1ccc(OCCN2CCCCC2)cc1)c1ccc(OCCN2CCCCC2)cc1)c1ccccc1,-83.9% (active)
4,CCCCCc1ccc(S(=O)(=O)N(C(C)=O)c2cc(-c3csc(N(C)C(C)=O)n3)ccc2N2CCN(C)CC2)cc1,-71.6% (active)
5,COc1cc2c3c(n(CCCNC(C)C)c(=O)c2cc1OC)-c1nc2c(cc1C3=O)OCO2,-67.6% (active)

# Tested on: DU-145 prostate
# Assay: as above
# Details: 10 µM
row,SMILES,growth
1,O=C(NO)c1ccc(Cn2ccc3c(Nc4ccccc4)ncnc32)cc1,20%
2,N#Cc1ccc(-c2nn(-c3ccc(C(=O)O)cc3)cc2CNc2cccc(Br)c2)cc1,76.8%
3,O=C(c1ccc(Cl)cc1)C1[C@H](c2ccccc2Br)[C@@H](c2ccccc2)NC12C(=O)Nc1ccccc12 (some centres not stated),17.6%
4,CC1(C)CC[C@]2(C(=O)Nc3ccccc3)CC[C@]3(C)C(=CC[C@@H]4[C@@]5(C)CC[C@H](N)C(C)(C)[C@@H]5CC[C@]43C)[C@H]2C1,26.6%
5,CC(=C(c1ccc(OCCCN(C)C)cc1)c1ccc(OCCCN(C)C)cc1)c1ccccc1,-100% (active)
6,Cc1ccc(/C=C/C(=O)c2ccc(S(=O)(=O)NCCNc3nc(Nc4ccc(F)cc4)nc(N(C)C)n3)cc2)cc1,30%
7,COc1ccc(C(=O)Nc2sc3c(c2C#N)CCC(=O)C3)cc1C(F)(F)F,25.3%
8,COc1ccc2nc(Cl)c(-c3cc(-c4ccccc4)nc(=S)[nH]3)cc2c1,72.6%
9,Cc1ccc(-c2cc(C(=O)N=Nc3c(O)[nH]c4ccccc34)c3ccccc3n2)cc1,3.29% (active)
10,C#Cc1ccc(S(=O)(=O)Nc2cccc(-c3csc(NC(C)=O)n3)c2)cc1,82.6%
11,CC(C)C1=C[C@@]23CC[C@@H]4[C@](C)(CCC[C@]4(C)C(=O)NCc4ccccc4)[C@H]2C[C@@H]1[C@H]1C(=O)CCC(=O)[C@H]13,98.1%
12,COc1ccc(C(=O)NC(=S)N2CCN(c3ncnc4c3cnn4-c3ccccc3)CC2)cc1,79.9%
13,C[C@H]1[C@H](C)CC[C@]2(COC(=O)CCC(=O)NCC#CCN3CCNCC3)CC[C@]3(C)C(=CC[C@@H]4[C@@]5(C)CCCNC(C)(C)[C@@H]5CC[C@]43C)[C@H]12,74.4%
14,CC[C@@]1(O)C(=O)OCc2c1cc1n(c2=O)Cc2c-1nc1cc(F)c(C)c3c1c2[C@@H](N)CC3,6.82% (active)
15,Cc1cccc2cc(-c3cc(-c4ccccc4)nc(=S)[nH]3)c(Cl)nc12,104%
16,Cc1ccc(CNC(=O)Cc2ccc3c(c2)CN(C2CCC(=O)NC2=O)C3=O)cc1 (configuration not stated),30.2%
17,CONC[C@]1(C)C=C2C(=O)[C@](C)(O)C3(CC3)C(C)=C2[C@H]1O,2.57% (active)
18,CC1(C)CC[C@]2(C(=O)N3CCOCC3)CC[C@]3(C)C(=CC[C@@H]4[C@@]5(C)CC[C@H](NCO)C(C)(C)[C@@H]5CC[C@]43C)[C@H]2C1,-89.4% (active)
19,NS(=O)(=O)c1ccc(N=Nc2c(O)n(CC(=O)Nc3ccccc3Br)c3ccccc23)cc1,34.7%
20,CNC(=O)c1cccc(N2CCc3c2ccc(NC(=O)Nc2ccc(N4CCN(C)CC4)c(C(F)(F)F)c2)c3F)c1,-76.2% (active)
21,O=C(NCCCCC(c1ccc(F)cc1)c1ccc(F)cc1)NCCCc1cccnc1,22%
22,CC(=O)Nc1ccc(-c2cn(-c3cccc(C(=O)Nc4ccc(Cl)c(C(F)(F)F)c4)c3)nn2)cn1,3.54% (active)
23,CCCS(=O)(=O)c1oc(-c2ccc(F)cc2)nc1S(=O)(=O)c1ccc(F)cc1,-85.8% (active)
24,O=C(Cn1nc(-c2ccccc2)ccc1=O)NN1C(=O)c2ccccc2C1=O,105%
25,CC(=O)NCC1=C(C)C=C2C(=O)[C@](C)(O)C3(CC3)C(C)=C21,-10.7% (active)
26,CCN1CCN(Cc2ccc(C(=O)Nc3cccc(-c4cn(-c5ccc6oc(=O)ccc6c5)nn4)c3)cc2C(F)(F)F)CC1,-100% (active)
27,CCOP(=O)(OCC)O[C@H]1CCC(=O)[C@@H]2[C@H]1[C@H]1C[C@@H]3[C@@]4(C)CCCC(C)(C(=O)OC)[C@@H]4CC[C@@]23C=C1C(C)C (some centres not stated),83.1%
